Results as given in PubChem BioAssay (Tox21).
Results filed as inconclusive are left out. A number with no mark means an inactive call. Active and inactive are the calls of the source. Calls follow the shape of the full dose curve.

Biological target: Peroxisome proliferator-activated receptor delta (Homo sapiens) (UniProt Q03181)
Assay: qHTS assay to identify small molecule agonists of the peroxisome proliferator-activated receptor delta (PPARd) signaling pathway (AID 743212)
Conditions: HEK293H PPARd-UAS-bla, beta-lactamase FRET ratio, 17 h; series mostly up to 62.6 µM; activation: at the top concentration
Excerpt: U.S. Tox21 Program National Center for Advancing Translational Sciences [NCATS] NIH Chemical Genomics Center [NCGC] U.S. Environmental Protection Agency [EPA] National Institutes of Environmental Health Sciences [NIEHS] National Toxicology Program [NTP] U.S. Food and Drug Administration [FDA] Tox21 Assay Overview: The peroxisome proliferator-activated receptors (PPARs) are lipid-activated transcription factors of the nuclear receptor superfamily with three distinct subtypes namely PPAR alpha, PPAR delta (PPARd) and PPAR gamma. All these subtypes heterodimerizes with Retinoid X receptor (RXR) and have different physiological functions. […] To identify the compounds that activate PPAR-delta signaling, GeneBLAzer PPAR delta UAS-bla HEK293H cell line (Invitrogen, Carlsbad, CA, USA) containing a beta-lactamase reporter gene under the control of an Upstream Activator Sequence (UAS) was used to screen the Tox21 compound library.
Tox21 Assay Protocol Summary: PPARd-bla cells were dispensed at 3000 cells/6uL/well in 1536-well black wall/clear bottom plates using a Multidrop Combi (Thermo Fisher Scientific, Waltham, MA) dispenser. After the assay plates were incubated at 37 C and 5% CO2 for 5 h, 23 nL of compounds dissolved in DMSO, positive controls or DMSO only was transferred to the assay plate by a Pintool station (Kalypsys, San Diego, CA). The assay plates were incubated at 37C for 17 h. After 1 uL of LiveBLAzerTM B/G FRET substrate was added using a Bioraptr Flying Reagent Dispenser (FRD) workstation (Beckman Coulter, Indianapolis, IN, USA), the plates were incubated at room temperature for 2 h, and fluorescence intensity was measured by an Envision plate reader (PerkinElmer, Shelton, CT).
% is scaled to controls: 0 for no effect and ±100 for the full control effect; potency is read from the fitted curve at half-maximal effect.

Sequence of Peroxisome proliferator-activated receptor delta (Homo sapiens) (Q03181 whole entry, looked up): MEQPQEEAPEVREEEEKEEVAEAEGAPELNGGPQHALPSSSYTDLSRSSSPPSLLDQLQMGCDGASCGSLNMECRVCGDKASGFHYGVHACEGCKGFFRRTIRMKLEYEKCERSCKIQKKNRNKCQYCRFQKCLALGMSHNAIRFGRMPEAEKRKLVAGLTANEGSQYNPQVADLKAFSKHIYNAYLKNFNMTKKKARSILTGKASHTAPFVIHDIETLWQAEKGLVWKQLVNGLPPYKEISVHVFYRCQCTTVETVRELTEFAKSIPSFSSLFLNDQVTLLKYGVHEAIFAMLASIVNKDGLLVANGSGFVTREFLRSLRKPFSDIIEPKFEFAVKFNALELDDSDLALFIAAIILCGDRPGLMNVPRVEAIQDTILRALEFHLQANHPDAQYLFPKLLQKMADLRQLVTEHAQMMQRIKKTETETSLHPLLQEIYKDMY

| SMILES | Potency | activation |
| --- | --- | --- |
| COC(=O)c1cccc(C(=O)OC)c1 | inactive | – |
| Nc1cc(Cl)c(-c2cc(Cl)c(N)cc2Cl)cc1Cl | – | 14.3% |
| O=c1n(CC2CO2)c(=O)n(CC2CO2)c(=O)n1CC1CO1 (stereo not given) | inactive | – |
| CCC(=O)/C=C/C1C(C)=CCCC1(C)C (stereo not given) | inactive | – |
| O=Cc1ccc(Cl)cc1 | – | 3.53% |
| Cc1cc(Cc2cc(C)cc(C(C)(C)C)c2O)c(O)c(C(C)(C)C)c1 | – | 2.84% [at 81.1 µM] |
| CC(COc1ccccc1)N(CCCl)Cc1ccccc1 (stereo not given) | inactive | – |
| c1cnc2cc3c(cc2n1)C1CNCC3C1 | – | 3.36% |
| CC(=O)N[C@@H](CS)C(=O)O | inactive | – |
| BrC1CCC(Br)C(Br)CCC(Br)C(Br)CCC1Br (stereo not given) | – | 0.619% |
| Cc1ccc(-c2cc(C(F)(F)F)nn2-c2ccc(S(N)(=O)=O)cc2)cc1 | – | -12.7% |
| COC(c1ccccc1)(c1ccccc1)[C@H](Oc1nc(C)cc(C)n1)C(=O)O | – | -6.25% |
| C=C(C)C1CC=C(C)C(OC(C)=O)C1 (stereo not given) | inactive | – |
| CC(=O)CC(=O)Nc1ccc2[nH]c(=O)[nH]c2c1 | – | -1.03% |
| CCOc1ccccc1C(N)=O | – | -0.855% |
| CCOC(=O)C(C)C(C)=O (stereo not given) | – | -1.48% [at 81.1 µM] |
| CCCCOCCOC(=O)c1ccccc1C(=O)OCCOCCCC | – | -3.95% |
| CC(=O)C1=C(C)[C@@H]2C[C@@]3(C1)[C@H](C)CC[C@H]3C2(C)C | inactive | – |
| CCCC(=O)c1ccccc1 | – | -2.07% |
| Cc1ccnc2c1NC(=O)c1cccnc1N2C1CC1 | inactive | – |

| SMILES | Potency | activation |
| --- | --- | --- |
| C=CC(=O)OCCCCCCCC | – | -2.69% |
| CCc1ccc(C(c2ccc(CC)cc2)C(Cl)Cl)cc1 | inactive | – |
| Cc1scc2c1N(C(=O)CN1CCN(C)CC1)c1ccccc1NC2=O | – | -0.33% |
| CC(=O)Nc1ccc(C(=O)CCl)cc1 | – | 8.06% |
| CC[C@]1(O)C[C@@H]2CN(CCc3c([nH]c4ccccc34)[C@@](C(=O)OC)(c3cc4c(cc3OC)N(C)[C@H]3[C@@](O)(C(=O)OC)[C@H](OC(C)=O)[C@]5(CC)C=CCN6CC[C@]43[C@@H]65)C2)C1 | – | -2.18% |
| CCCCCCC(O)CCCCCCCCCCC(=O)O (stereo not given) | 21.9 µM (active) | – |
| Clc1ccc2c(c1)C(N1CCNCC1)=Nc1ccccc1O2 | – | -3.02% |
| CC[C@H]1CN2CCc3cc(OC)c(OC)cc3[C@@H]2C[C@@H]1C[C@H]1NCCc2cc(OC)c(OC)cc21 | inactive | – |
| c1ccc2n[nH]nc2c1 | inactive | – |
| OCCOCCN1CCN(C(c2ccccc2)c2ccc(Cl)cc2)CC1 (stereo not given) | inactive | – |
| O=C(O)c1cn(-c2ccc(F)cc2)c2cc(N3CCNCC3)c(F)cc2c1=O | – | -0.385% [at 29.1 µM] |
| C[N+]1([O-])CCOCC1 | – | -0.726% |
| CCn1cc(C(=O)O)c(=O)c2cc(F)c(N3CCNC(C)C3)c(F)c21 (stereo not given) | – | 1.26% |
| NC(N)=Nc1nc(CSCC/C(N)=N/S(N)(=O)=O)cs1 | inactive | – |
| O=S(=O)(O)c1ccc2nc(-c3ccccc3)[nH]c2c1 | inactive | – |
| NC12CC3CC(CC(C3)C1)C2 | – | -6.57% |
| C=CS(=O)(=O)O | – | 1.73% [at 81.1 µM] |
| CCCCN(CCO)CCCC | – | -4.93% [at 81.1 µM] |
| C1COC(NC(C2CC2)C2CC2)=N1 | – | -2.7% |
| COc1cc(C(=S)N2CCOCC2)ccc1O | – | -2.53% |
